Test results as given in the antibiotic and cytotoxicity screens of Wong et al. (2023).
Hit rate of the full screen: of about 39,000 compounds, about 3,300 (8.5%) were called active. What follows is part of a selection rich in actives, with near analogues and random picks from the rest.

What follows are compounds tested on HepG2 (assay: cytotoxicity call (relative viability < 0.9)). Conditions: 10 µM.

Structure (SMILES) | cytotoxicity call
C[C@H]1CCCCO[C@@H](CN(C)C(=O)Nc2ccc(C(F)(F)F)cc2)[C@@H](C)CN([C@@H](C)CO)C(=O)c2cc(NS(=O)(=O)c3cccs3)ccc2O1 | inactive
C[C@H]1CN([C@@H](C)CO)C(=O)Cc2cc(NC(=O)Nc3ccc(C(F)(F)F)cc3)ccc2O[C@@H]1CN(C)C(=O)NC1CCCCC1 | inactive
CC(C)(C)NC[C@@]1(CO)SC(N)=NC1=O | inactive
CC(C)NC(=O)N(C)C[C@@H]1Oc2ccc(NC(=O)CCN3CCOCC3)cc2C(=O)N([C@@H](C)CO)C[C@@H]1C | inactive
CCCCCCCCCCCCCCCC[N+](C)(C)CCN(Cc1ccc(OC)cc1)c1ncccn1 | active
C[C@@H]1CCCCO[C@H](CN(C)Cc2ccc(Cl)c(Cl)c2)[C@@H](C)CN([C@H](C)CO)C(=O)c2cc(NS(C)(=O)=O)ccc2O1 | inactive
COc1ccc(CNS(=O)(=O)N(C)C)cc1 | inactive
COc1ccc(S(=O)(=O)N(C)C[C@@H]2OCCCC[C@@H](C)Oc3ccc(NS(=O)(=O)c4ccc(Cl)cc4)cc3C(=O)N([C@@H](C)CO)C[C@@H]2C)cc1 | inactive
C[C@@H]1CCCCO[C@@H](CN(C)CC2CCCCC2)[C@@H](C)CN([C@H](C)CO)C(=O)c2cc(NC(=O)Nc3ccc(F)cc3)ccc2O1 | inactive
CC(C)CC#Cc1cnc2c(c1)C(=O)N([C@@H](C)CO)C[C@@H](C)[C@@H](CN(C)C(=O)CN1CCOCC1)O2 | inactive
Cc1ccc(S(=O)(=O)Nc2ccc3c(c2)C(=O)N([C@@H](C)CO)C[C@H](C)[C@@H](CN(C)Cc2ccc(C(F)(F)F)cc2)OCCCC[C@H](C)O3)cc1 | active
C[C@@H]1CN([C@@H](C)CO)S(=O)(=O)c2ccc(-c3cccc(F)c3)cc2O[C@@H]1CN(C)S(C)(=O)=O | inactive
O=c1cn[nH]c(Nc2ccccc2)n1 | inactive
COc1ccc(CN(C)C[C@H]2OCCCC[C@H](C)Oc3ccc(NC(=O)Cc4ccccc4)cc3C(=O)N([C@H](C)CO)C[C@H]2C)cc1 | inactive
C[C@@H]1CN([C@H](C)CO)C(=O)c2cc(NS(=O)(=O)c3ccccc3)ccc2O[C@@H]1CN(C)Cc1ccc(-c2ccccc2)cc1 | inactive
C[C@@H]1CN([C@@H](C)CO)C(=O)c2cc(NC(=O)Nc3ccccc3)ccc2O[C@@H](C)CCCCO[C@H]1CN(C)C(=O)Nc1ccc(C(F)(F)F)cc1 | inactive
C=CCc1ccccc1OCC(O)CNC(C)C.Cl (configuration not stated) | active
CC(C)n1c(C=CC(O)CC(O)CC(=O)[O-])c(-c2ccc(F)cc2)c2ccccc21.[Na+] (configuration not stated) | active
O=C(C[C@H]1CC[C@@H]2[C@H](COC[C@H](O)CN2C(=O)c2cccnc2)O1)NCc1ccc(-c2ccccc2)cc1 | inactive
COc1ccc(NC(C)=S)cc1C | inactive
C[C@@H]1CN([C@@H](C)CO)C(=O)c2cc(NC(=O)Nc3ccc(C(F)(F)F)cc3)ccc2O[C@H]1CN(C)Cc1ccc(-c2ccccc2)cc1 | active
NCCCC[C@H](NC(=O)[C@@H]1CCCN1C(=O)[C@@H]1CSSC[C@H](N)C(=O)N[C@@H](Cc2ccccc2)C(=O)N[C@@H](Cc2ccccc2)C(=O)NC(CCC(N)=O)C(=O)N[C@@H](CC(N)=O)C(=O)N1)C(=O)NCC(N)=O (some centres not stated) | inactive
C[C@@H]1CN([C@@H](C)CO)C(=O)c2cccc(NC(=O)c3ccncc3)c2O[C@H]1CN(C)Cc1ccc2c(c1)OCO2 | inactive
C[C@@H]1CN([C@H](C)CO)C(=O)c2cc(NS(C)(=O)=O)ccc2O[C@@H]1CN(C)C(=O)Nc1ccc2c(c1)OCO2 | inactive
CC(=O)NCCCC[C@@H]1NC(=O)[C@@H]2C[C@H](C(=O)NCCCCCCN(C)C)[C@H](c3ccc(O)cc3)N2C1=O | inactive
Nc1ccc(S(=O)(=O)c2ccc(N)cc2)cc1 | inactive

Structure (SMILES) | cytotoxicity call
COCC(=O)N1C[C@H](C)[C@@H](OC)CN(C)C(=O)c2ccc(NC(=O)c3ccc(F)cc3)cc2OC[C@H]1C | inactive
COc1ccc(S(=O)(=O)Nc2ccc3c(c2)C(=O)N([C@@H](C)CO)C[C@@H](C)[C@@H](CN(C)Cc2ccccc2)OCCCC[C@@H](C)O3)cc1 | inactive
C[C@@H]1CCCCO[C@@H](CN(C)C(=O)Nc2cccc3ccccc23)[C@@H](C)CN([C@H](C)CO)C(=O)c2cc(NS(=O)(=O)c3cn(C)cn3)ccc2O1 | inactive
C[C@@H]1CN([C@@H](C)CO)C(=O)c2cc(NC(=O)Cn3cnnn3)ccc2O[C@@H]1CN(C)C(=O)Nc1ccccc1 | inactive
CN(C)CC(=O)N[C@@H]1CC[C@H](CC(=O)O)O[C@@H]1CO | inactive
CC(=O)N[C@@H](Cc1ccccc1)C(=O)O | inactive
CN(C)CC(=O)N[C@H]1CC[C@H](CC(=O)NCCN2CCCCC2)O[C@H]1CO | inactive
C[C@H]1CN([C@@H](C)CO)C(=O)c2cccc(NS(=O)(=O)c3ccccc3)c2O[C@H]1CN(C)Cc1ccc(Oc2ccccc2)cc1 | inactive
C[C@@H]1CN([C@@H](C)CO)S(=O)(=O)c2ccc(C#CCC3CCCC3)cc2O[C@H]1CN(C)C(=O)c1cnccn1 | inactive
COc1ccc(S(=O)(=O)Nc2ccc3c(c2)C(=O)N([C@H](C)CO)C[C@@H](C)[C@@H](CN(C)CC2CC2)O3)cc1 | inactive
O=C(O)C1(c2ccccc2)CCCC1 | inactive
C[C@@H]1CCCCO[C@H](CN(C)Cc2ccc(C(F)(F)F)cc2)[C@H](C)CN([C@@H](C)CO)C(=O)c2cc(NC(=O)CCC(F)(F)F)ccc2O1 | active
C[C@H](CO)N1C[C@H](C)[C@H](CN(C)Cc2ccc(F)cc2)Oc2ncc(C#Cc3cccnc3)cc2C1=O | active
C[C@@H]1CCCCO[C@@H](CN(C)C(=O)Nc2cccc3ccccc23)[C@@H](C)CN([C@@H](C)CO)C(=O)c2cc(NC(=O)C3CCCCC3)ccc2O1 | inactive
CC(C)NC(=O)N(C)C[C@H]1Oc2c(NS(=O)(=O)c3ccccc3)cccc2C(=O)N([C@H](C)CO)C[C@H]1C | active
COc1ccc(S(=O)(=O)Nc2ccc3c(c2)CC(=O)N([C@@H](C)CO)C[C@H](C)[C@H](CN(C)S(=O)(=O)c2cccs2)O3)cc1 | inactive
C[C@H](CO)N1C[C@H](C)[C@H](CN(C)Cc2ccncc2)Oc2c(NC(=O)c3cnccn3)cccc2C1=O | inactive
C[C@H]1CN([C@@H](C)CO)C(=O)CCCn2cc(nn2)CO[C@H]1CN(C)S(=O)(=O)c1ccccc1C#N | inactive
CC(=O)N1CCCC(=O)CC1 | inactive
CC(COc1ccccc1)N(CCCl)Cc1ccccc1.Cl (configuration not stated) | inactive
C[C@@H]1CN([C@@H](C)CO)C(=O)c2cc(NS(=O)(=O)c3ccc(F)cc3)ccc2O[C@@H]1CN(C)Cc1ccc(Oc2ccccc2)cc1 | active
CC(C)NC(=O)N(C)C[C@@H]1OCCCC[C@@H](C)Oc2ccc(NC(=O)Nc3ccccc3)cc2C(=O)N([C@H](C)CO)C[C@@H]1C | inactive
Cc1ccc(S(=O)(=O)Nc2cccc3c2O[C@@H](CN(C)S(=O)(=O)c2ccccc2)[C@H](C)CN([C@@H](C)CO)C3=O)cc1 | inactive
COC(=O)Nc1nc2ccc(Sc3ccccc3)cc2[nH]1 | active
C[C@@H]1CCCCO[C@@H](CN(C)Cc2ccc3c(c2)OCO3)[C@@H](C)CN([C@@H](C)CO)C(=O)c2cc(NC(=O)Nc3ccc(C(F)(F)F)cc3)ccc2O1 | active
C[C@@H]1CN([C@@H](C)CO)C(=O)Cc2cc(NC(=O)CCN3CCOCC3)ccc2O[C@@H]1CN(C)CC1CC1 | inactive

Structure (SMILES) | cytotoxicity call
COc1ccc(S(=O)(=O)Nc2ccc3c(c2)C(=O)N([C@@H](C)CO)C[C@@H](C)[C@@H](CN(C)Cc2ccc4c(c2)OCO4)OCCCC[C@H](C)O3)cc1 | inactive
C[C@@H]1CN([C@H](C)CO)C(=O)c2cc(NC(=O)Nc3ccc(C(F)(F)F)cc3)ccc2O[C@@H](C)CCCCO[C@@H]1CN(C)Cc1ccc2c(c1)OCO2 | active
Cn1cnc(CN)c1 | inactive
Nc1ncnc2c1ncn2[C@H]1CCCO1 | inactive
CC/1=C(CCC(=O)O)/C/2=C/c3[nH]c(c(c3CCC(=O)O)C)/C=C/3\N=C(/C=C/4\N=C(\C=C1/N2)C(=C4C)C=C)C(=C3C)C=C | active
COC1=C2C[C@@H](C)C[C@H](OC)[C@H](O)[C@@H](C)/C=C(\C)[C@H](OC(N)=O)[C@@H](OC)/C=C/C=C(\C)C(=O)NC(=CC1=O)C2=O | active
C[C@@H]1CN([C@@H](C)CO)C(=O)Cc2cc(NC(=O)Nc3ccc4c(c3)OCO4)ccc2O[C@H]1CN(C)Cc1ccc(C(=O)Nc2ccccc2N)cc1 | inactive
C[C@@H]1CCCCO[C@H](CN(C)C(=O)c2ccccc2)[C@H](C)CN([C@@H](C)CO)C(=O)c2cc(NC(=O)Nc3ccc(C(F)(F)F)cc3)ccc2O1 | active
C[C@H]1CCCCO[C@@H](CN(C)Cc2ccc(C(F)(F)F)cc2)[C@@H](C)CN([C@@H](C)CO)C(=O)c2cc(NC(=O)Cc3ccccc3)ccc2O1 | inactive
C[C@@H]1CN([C@@H](C)CO)C(=O)c2cc(NC(=O)Nc3ccc(F)cc3)ccc2O[C@@H](C)CCCCO[C@@H]1CN(C)Cc1ccc2c(c1)OCO2 | active
CCN(CC)CCOC(=O)C(c1ccccc1)c1ccccc1.Cl | inactive
C[C@H]1CCCCO[C@@H](CN(C)C(=O)Nc2ccccc2)[C@@H](C)CN([C@@H](C)CO)C(=O)c2cc(NS(=O)(=O)c3ccc(Cl)cc3)ccc2O1 | inactive
CCOC(=O)CC(=O)c1ccn(C)n1 | inactive
C[C@@H]1CCCCO[C@H](CN(C)Cc2ccc(C(=O)O)cc2)[C@@H](C)CN([C@H](C)CO)C(=O)c2cc(NC(=O)c3ccccc3)ccc2O1 | inactive
COc1ccc(NC(=O)O[C@H]2[C@H](OC(=O)Nc3ccccc3-c3ccccc3)[C@H](OC(=O)Nc3ccccc3-c3ccccc3)[C@@H](OC)O[C@@H]2COC(=O)NCCCCCC(=O)NO)cc1 | inactive
C[C@@H]1CCCCO[C@H](CN(C)Cc2ccc(Cl)c(Cl)c2)[C@H](C)CN([C@@H](C)CO)C(=O)c2cc(NC(=O)C3CCCCC3)ccc2O1 | inactive
C[C@H](CO)N1C[C@H](C)[C@H](CN(C)CC2CCCCC2)Oc2ccc(NC(=O)Nc3cccc4ccccc34)cc2CC1=O | inactive
O=C(O)CN(CCN(CC(=O)O)CC(=O)O)CCN(CC(=O)O)CC(=O)O | inactive
C[C@@H]1CN([C@H](C)CO)C(=O)c2cc(NS(=O)(=O)c3ccc(F)cc3)ccc2O[C@H]1CN(C)S(=O)(=O)c1cn(C)cn1 | active
COC(=O)c1cc(S(=O)(=O)N2CCOCC2)cn1C | inactive
COc1ccc([Si](C)(C)[C@@H]2[C@@H](CC(=O)N3Cc4ccccc4C[C@H]3CO)O[C@]3(C(=O)N(Cc4cccc(N5CCC5=O)c4)c4ccccc43)[C@H]2C)cc1 | inactive
C[C@@H]1CN([C@H](C)CO)C(=O)c2cc(NC(=O)Nc3cccc4ccccc34)ccc2O[C@H]1CN(C)Cc1ccc(C(F)(F)F)cc1 | inactive
O=C(C[C@H]1CC[C@@H]2[C@H](COC[C@@H](O)CN2C(=O)c2ccccc2F)O1)N1CCN(c2ccccc2)CC1 | inactive
CC(=O)N[C@H]1[C@H]([C@H](O)[C@H](O)CO)OC(C(=O)O)=C[C@@H]1NC(=N)N | inactive
C[C@@H]1CN([C@@H](C)CO)C(=O)c2cc(NC(=O)c3ccncc3)ccc2O[C@@H](C)CCCCO[C@H]1CN(C)Cc1ccc(C(F)(F)F)cc1 | inactive
